According to the supplement of paper PMC8728848:
This is one part of a sample in which the strongest signals are shown more often than they occur.

Legend:
Assay in all cases: glycan array binding signal (z-score within array); higher = stronger binding
Conditions in all cases: glycan notation: IUPAC condensed, linker removed
[1] = target: Fuc(a1-2)Gal(b1-3)[Fuc(a1-4)]GlcNAc(b1-2)Man(a1-3)[Fuc(a1-2)Gal(b1-3)[Fuc(a1-4)]GlcNAc(b1-2)Man(a1-3)]Man(b1-4)GlcNAc(b1-4)GlcNAc
Procedure, shortened: (§1)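 Negative Z-scores can be read as non-binding. The Z-score is calculated within each array and then averaged across arrays of one protein sequence at different concentrations or buffers and across linkers. Arrays, 3228 in all, were curated from the Consortium for Functional Glycomics database and kept only where the protein sequence was available.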

[2] = target: Fuc(a1-2)Gal(b1-4)GlcNAc(b1-2)Man
Procedure, shortened: as §1

[3] = target: Fuc(a1-2)[Gal(a1-3)]Gal(b1-4)GlcNAc(b1-2)Man
Procedure, shortened: as §1

[4] = target: Fuc(a1-2)[Gal(a1-4)]Gal(b1-4)GlcNAc
Procedure, shortened: as §1

[5] = target: Fuc(a1-2)[GalNAc(a1-3)]Gal(b1-4)GlcNAc(b1-6)GalNAc
Procedure, shortened: as §1

[6] = target: Fuc(a1-3)[Gal(b1-4)]GlcNAc(b1-6)GalNAc
Procedure, shortened: as §1

[7] = target: Gal(a1-3)Gal(b1-3)GlcNAc(b1-2)Man
Procedure, shortened: as §1

[8] = target: Gal(a1-4)Gal(b1-3)GlcNAc(b1-2)Man(a1-3)[Gal(a1-4)Gal(b1-3)GlcNAc(b1-2)Man(a1-6)]Man(b1-4)GlcNAc(b1-4)GlcNAc
Procedure, shortened: as §1

[9] = target: Gal(b1-3)GlcNAc(a1-3)Gal(b1-4)GlcNAc
Procedure, shortened: as §1

[10] = target: Gal(b1-3)GlcNAc(b1-2)Man(a1-3)[GlcNAc(b1-4)][Gal(b1-3)GlcNAc(b1-2)Man(a1-6)]Man(b1-4)GlcNAc(b1-4)GlcNAc
Procedure, shortened: as §1

[11] = target: Gal(b1-3)GlcNAc(b1-3)Gal(b1-4)Glc
Procedure, shortened: as §1

[12] = target: Gal(b1-3)GlcNAc(b1-3)Gal(b1-4)GlcNAc(b1-3)Gal(b1-4)GlcNAc(b1-2)[Gal(b1-3)GlcNAc(b1-3)Gal(b1-4)GlcNAc(b1-3)Gal(b1-4)GlcNAc(b1-6)]Man(a1-6)[Gal(b1-3)GlcNAc(b1-3)Gal(b1-4)GlcNAc(b1-3)Gal(b1-4)GlcNAc(b1-2)Man(a1-3)]Man(b1-4)GlcNAc(b1-4)[Fuc(a1-6)]GlcNAc
Procedure, shortened: as §1

[13] = target: Gal(b1-4)GlcNAc(b1-2)Man(a1-3)Man(b1-4)GlcNAc(b1-4)GlcNAc
Procedure, shortened: as §1

[14] = target: Gal(b1-4)GlcNAc(b1-2)[Gal(b1-4)GlcNAc(b1-4)]Man(a1-3)[Gal(b1-4)GlcNAc(b1-2)[Gal(b1-4)GlcNAc(b1-6)]Man(a1-6)]Man(b1-4)GlcNAc(b1-4)GlcNAc
Procedure, shortened: as §1

[15] = target: Gal(b1-4)GlcNAc(b1-3)Gal(b1-4)GlcNAc(b1-2)Man(a1-3)[Gal(b1-4)GlcNAc(b1-3)Gal(b1-4)GlcNAc(b1-2)Man(a1-6)]Man(b1-4)GlcNAc(b1-4)GlcNAc
Procedure, shortened: as §1

[16] = target: Gal(b1-4)GlcNAc(b1-3)Gal(b1-4)GlcNAc(b1-3)Gal(b1-4)GlcNAc(b1-2)Man(a1-3)[Gal(b1-4)GlcNAc(b1-3)Gal(b1-4)GlcNAc(b1-3)Gal(b1-4)GlcNAc(b1-2)Man(a1-6)]Man(b1-4)GlcNAc(b1-4)GlcNAc
Procedure, shortened: as §1

[17] = target: Gal(b1-4)GlcNAc(b1-3)Gal(b1-4)GlcNAc(b1-3)Gal(b1-4)GlcNAc(b1-3)Gal(b1-4)GlcNAc(b1-3)Gal(b1-4)GlcNAc(b1-2)Man(a1-3)[Gal(b1-4)GlcNAc(b1-3)Gal(b1-4)GlcNAc(b1-3)Gal(b1-4)GlcNAc(b1-3)Gal(b1-4)GlcNAc(b1-3)Gal(b1-4)GlcNAc(b1-2)Man(a1-6)]Man(b1-4)GlcNAc(b1-4)[Fuc(a1-6)]GlcNAc
Procedure, shortened: as §1

[18] = target: Gal(b1-4)GlcNAc(b1-3)Gal(b1-4)GlcNAc(b1-3)Gal(b1-4)GlcNAc(b1-3)Gal(b1-4)GlcNAc(b1-3)Gal(b1-4)GlcNAc(b1-2)[Gal(b1-4)GlcNAc(b1-3)Gal(b1-4)GlcNAc(b1-3)Gal(b1-4)GlcNAc(b1-3)Gal(b1-4)GlcNAc(b1-3)Gal(b1-4)GlcNAc(b1-6)]Man(a1-6)[Gal(b1-4)GlcNAc(b1-3)Gal(b1-4)GlcNAc(b1-3)Gal(b1-4)GlcNAc(b1-3)Gal(b1-4)GlcNAc(b1-3)Gal(b1-4)GlcNAc(b1-2)Man(a1-3)]Man(b1-4)GlcNAc(b1-4)[Fuc(a1-6)]GlcNAc
Procedure, shortened: as §1

[19] = target: Gal(b1-4)GlcNAc(b1-3)Gal(b1-4)GlcNAc(b1-3)Gal(b1-4)GlcNAc(b1-3)Gal(b1-4)GlcNAc(b1-3)Gal(b1-4)GlcNAc(b1-3)Gal(b1-4)GlcNAc(b1-2)Man(a1-3)[Gal(b1-4)GlcNAc(b1-3)Gal(b1-4)GlcNAc(b1-3)Gal(b1-4)GlcNAc(b1-3)Gal(b1-4)GlcNAc(b1-3)Gal(b1-4)GlcNAc(b1-3)Gal(b1-4)GlcNAc(b1-2)Man(a1-6)]Man(b1-4)GlcNAc(b1-4)GlcNAc
Procedure, shortened: as §1

[20] = target: Gal(b1-4)GlcNAc(b1-3)Gal(b1-4)GlcNAc(b1-6)[Gal(b1-3)]GalNAc
Procedure, shortened: as §1

Gal(b1-6)Gal = target: Gal(b1-6)Gal
Procedure, shortened: as §1

Gal4S6S(b1-4)GlcNAc = target: Gal4S6S(b1-4)GlcNAc
Procedure, shortened: as §1

Gal6S(b1-3)GlcNAc = target: Gal6S(b1-3)GlcNAc
Procedure, shortened: as §1

[21] = target: GalNAc3S(b1-4)[Fuc(a1-3)]GlcNAc
Procedure, shortened: as §1

Glc(a1-4)Glc = target: Glc(a1-4)Glc
Procedure, shortened: as §1

[22] = target: Glc(a1-4)Glc(a1-4)Glc(a1-4)Glc
Procedure, shortened: as §1

GlcA(b1-3)GlcNAc = target: GlcA(b1-3)GlcNAc
Procedure, shortened: as §1

[23] = target: GlcNAc(a1-3)Gal(b1-4)GlcNAc
Procedure, shortened: as §1

[24] = target: GlcNAc(b1-2)[GlcNAc(b1-6)]Man(a1-6)[GlcNAc(b1-2)Man(a1-3)]Man(b1-4)GlcNAc(b1-4)[Fuc(a1-6)]GlcNAc
Procedure, shortened: as §1

[25] = target: GlcNAc(b1-2)[GlcNAc(b1-6)]Man(a1-6)[GlcNAc(b1-4)][GlcNAc(b1-2)Man(a1-3)]Man(b1-4)GlcNAc(b1-4)GlcNAc
Procedure, shortened: as §1

GlcNAc(b1-3)Gal = target: GlcNAc(b1-3)Gal
Procedure, shortened: as §1

[26] = target: GlcNAc(b1-3)[GlcNAc(b1-6)]GalNAc
Procedure, shortened: as §1

[27] = target: GlcNAc(b1-4)GlcNAc(b1-4)GlcNAc
Procedure, shortened: as §1

[28] = target: GlcNAc(b1-4)GlcNAc(b1-4)GlcNAc(b1-4)GlcNAc(b1-4)GlcNAc
Procedure, shortened: as §1

[29] = target: GlcNAc(b1-6)Gal(b1-4)GlcNAc
Procedure, shortened: as §1

GlcNAc(b1-6)GalNAc = target: GlcNAc(b1-6)GalNAc
Procedure, shortened: as §1

MurNAc(b1-4)GlcNAc = target: MurNAc(b1-4)GlcNAc
Procedure, shortened: as §1

[30] = target: Neu5Ac(a2-3)Gal(b1-3)GlcNAc(b1-2)Man(a1-3)[Neu5Ac(a2-3)Gal(b1-3)GlcNAc(b1-2)Man(a1-6)]Man(b1-4)GlcNAc(b1-4)GlcNAc
Procedure, shortened: as §1

[31] = target: Neu5Ac(a2-3)Gal(b1-3)GlcNAc6S
Procedure, shortened: as §1

[32] = target: Neu5Ac(a2-3)Gal(b1-3)]Neu5Ac(a2-3)Gal(b1-4)]GlcNAc
Procedure, shortened: as §1

[33] = target: Neu5Ac(a2-3)Gal(b1-4)[Fuc(a1-3)]GlcNAc(b1-3)Gal(b1-4)GlcNAc
Procedure, shortened: as §1

[34] = target: Neu5Ac(a2-3)Gal(b1-4)[Fuc(a1-3)]GlcNAc(b1-6)[Gal(b1-3)]GalNAc
Procedure, shortened: as §1

[35] = target: Neu5Ac(a2-3)Gal(b1-4)[Fuc(a1-3)]GlcNAc(b1-6)[Neu5Ac(a2-3)Gal(b1-3)]GalNAc
Procedure, shortened: as §1

[36] = target: Neu5Ac(a2-6)Gal(b1-4)GlcNAc(b1-2)[Neu5Ac(a2-6)Gal(b1-4)GlcNAc(b1-4)]Man(a1-3)[GlcNAc(b1-4)][Neu5Ac(a2-6)Gal(b1-4)GlcNAc(b1-2)[Neu5Ac(a2-6)Gal(b1-4)GlcNAc(b1-6)]Man(a1-6)]Man(b1-4)GlcNAc(b1-4)GlcNAc
Procedure, shortened: as §1

[37] = target: Neu5Ac(a2-6)Gal(b1-4)GlcNAc(b1-2)[Neu5Ac(a2-6)Gal(b1-4)GlcNAc(b1-6)]Man(a1-6)[Neu5Ac(a2-6)Gal(b1-4)GlcNAc(b1-2)Man(a1-3)][GlcNAc(b1-4)]Man(b1-4)GlcNAc(b1-4)GlcNAc
Procedure, shortened: as §1

Neu5Ac(b2-6)GalNAc = target: Neu5Ac(b2-6)GalNAc
Procedure, shortened: as §1

[38] = target: Neu5Gc(a2-3)Gal(b1-3)GlcNAc
Procedure, shortened: as §1

[39] = target: Neu5Gc(a2-8)Neu5Ac(a2-3)Gal(b1-4)GlcNAc
Procedure, shortened: as §1

B1: Pbx1 (Cryptococcus neoformans) (protein)
chain: ATTKCLVSGDQDSINNALALGGEGTTVTLCPGSVHRLNSSIIFTAPSQTLTTLGNPKDRNRAMLVVDGEDLACAIRADCKQCSHAMIRSLVIDGNRPQLLRIPKGDALIEVGNAESQTVRDCKLYEPRGWSALHFREGDERQCRFGHIVDNEIGPCGEEWDDEYDSMDETKPLWGNPRADGISLACKDSIVERNVVYDATDGAIVLFGSAGSTVKNNHVYARTRVILGGINLVDYEPWDGDYTNVKVHHNHLYALGRYFKVGIVIGPASWSDDTESVVHSASVTDNEFSGGYWGYGIVVASAKNFEVLRNKVIWDGEQGVARFSGVPGSRCPKAPENGKPTAFLINRGSAKGIFQDDFVNGEVQHIICLNPDQDPPYKPWRFRDSPEAIAAKQAENPTANSAFDSRIAEALVSYQMSLLNSMDAMTQKVEHLTNPIVDDALPFVHEHERAEADKKARQEASRKEKESGNKDVDMLNVKVEELEKSGRRLKKALDGLKSDFEGLSGRLKKSADENKPIIETIFVTSQNLLLGATSQQN
[1]
  glycan array binding signal (z-score): 2.82
[2]
  glycan array binding signal (z-score): -0.654
[3]
  glycan array binding signal (z-score): -0.203
[4]
  glycan array binding signal (z-score): 0.002
[5]
  glycan array binding signal (z-score): 0.252
[6]
  glycan array binding signal (z-score): 2.34
[7]
  glycan array binding signal (z-score): 1.04
[8]
  glycan array binding signal (z-score): 2.14
[9]
  glycan array binding signal (z-score): -0.304
[10]
  glycan array binding signal (z-score): 0.415
[11]
  glycan array binding signal (z-score): -0.533
[12]
  glycan array binding signal (z-score): 15
[13]
  glycan array binding signal (z-score): -0.195
[14]
  glycan array binding signal (z-score): 0.072
[15]
  glycan array binding signal (z-score): 2.91
[16]
  glycan array binding signal (z-score): 2.41
[17]
  glycan array binding signal (z-score): 5.6
[18]
  glycan array binding signal (z-score): 4.38
[19]
  glycan array binding signal (z-score): 1.03
[20]
  glycan array binding signal (z-score): 2.33
Gal(b1-6)Gal
  glycan array binding signal (z-score): -0.233
Gal4S6S(b1-4)GlcNAc
  glycan array binding signal (z-score): -0.366
Gal6S(b1-3)GlcNAc
  glycan array binding signal (z-score): 0.304
[21]
  glycan array binding signal (z-score): 0.766
Glc(a1-4)Glc
  glycan array binding signal (z-score): 0.352
[22]
  glycan array binding signal (z-score): -0.56
GlcA(b1-3)GlcNAc
  glycan array binding signal (z-score): 0.759
[23]
  glycan array binding signal (z-score): 0.052
[24]
  glycan array binding signal (z-score): -0.137
[25]
  glycan array binding signal (z-score): -0.848
GlcNAc(b1-3)Gal
  glycan array binding signal (z-score): -0.639
[26]
  glycan array binding signal (z-score): -0.235
[27]
  glycan array binding signal (z-score): -0.565
[28]
  glycan array binding signal (z-score): -0.631
[29]
  glycan array binding signal (z-score): -0.045
GlcNAc(b1-6)GalNAc
  glycan array binding signal (z-score): -0.262
MurNAc(b1-4)GlcNAc
  glycan array binding signal (z-score): 5.14
[30]
  glycan array binding signal (z-score): 0.345
[31]
  glycan array binding signal (z-score): -0.618
[32]
  glycan array binding signal (z-score): -1.05
[33]
  glycan array binding signal (z-score): 0.071
[34]
  glycan array binding signal (z-score): 3.7
[35]
  glycan array binding signal (z-score): 0.371
[36]
  glycan array binding signal (z-score): 2.36
[37]
  glycan array binding signal (z-score): -0.36
Neu5Ac(b2-6)GalNAc
  glycan array binding signal (z-score): -0.769
[38]
  glycan array binding signal (z-score): -0.531
[39]
  glycan array binding signal (z-score): -0.771
